Hits are enriched below; roughly 1% of the tested compounds scored in any of these assays.
RXFP1 antag – qHTS Assay for Antagonists of the Relaxin Receptor RXFP1; actives 0.59% (n = 350,000); HEK293-RXFP1, relaxin-stimulated cAMP HTRF, 30 min; active compounds read low; activity change, negative = inhibition, % at 57.5 µM;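 active = activity change of -60% or lower, but not beyond a set lower limit; inconclusive = change between -60% and -40%, or beyond the set limit; inactive = change above -40%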; also: % is scaled to controls: 0 for no effect and ±100 for the full control effect
Target sequence (Q9HBX9 whole entry, looked up): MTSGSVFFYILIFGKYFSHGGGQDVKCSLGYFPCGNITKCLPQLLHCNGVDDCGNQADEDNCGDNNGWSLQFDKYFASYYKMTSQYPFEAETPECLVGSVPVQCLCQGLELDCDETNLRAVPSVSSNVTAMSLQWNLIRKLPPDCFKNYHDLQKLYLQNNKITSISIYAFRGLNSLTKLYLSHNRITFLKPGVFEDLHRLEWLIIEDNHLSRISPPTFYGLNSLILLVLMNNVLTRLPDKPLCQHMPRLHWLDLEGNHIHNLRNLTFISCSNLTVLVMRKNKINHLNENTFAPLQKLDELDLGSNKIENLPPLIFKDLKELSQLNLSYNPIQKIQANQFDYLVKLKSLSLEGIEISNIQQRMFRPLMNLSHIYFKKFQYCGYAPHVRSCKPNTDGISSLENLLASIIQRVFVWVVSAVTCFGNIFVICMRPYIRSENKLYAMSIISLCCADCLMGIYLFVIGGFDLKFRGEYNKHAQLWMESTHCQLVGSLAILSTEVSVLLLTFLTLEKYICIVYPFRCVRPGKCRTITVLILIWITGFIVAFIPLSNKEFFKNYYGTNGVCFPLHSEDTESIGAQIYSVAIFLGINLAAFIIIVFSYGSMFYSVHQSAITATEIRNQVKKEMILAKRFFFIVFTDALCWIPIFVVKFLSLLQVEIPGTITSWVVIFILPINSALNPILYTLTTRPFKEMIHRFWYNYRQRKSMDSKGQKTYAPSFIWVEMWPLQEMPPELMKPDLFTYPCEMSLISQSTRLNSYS
gsp ag – qHTS for Agonist of gsp, the Etiologic Mutation Responsible for Fibrous Dysplasia/McCune-Albright Syndrome: qHTS. gsp mutant cells, cAMP HTRF, 30 min. Potency, µM (top dose mostly 76.9 µM), for inactives: top-dose activation (cAMP increase), usual class: activators. actives 0.13% (n = 340,000); active = well fitted activation curve with a large enough effect; inconclusive = small, poorly fitted or top-dose-only effect, or another doubt; inactive = no such curve, though single readings can be large or run the other way; cell line not stated here;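 also: phosphodiesterase inhibitor Ro 20-1724 added with compounds to block cAMP breakdown; potency is read from the fitted curve at half-maximal effect; nearly all actives have a fitted effect of over 60% in size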
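Cells stably selected in G418 were plated at 2000/well, grown 16-24 hr, then given compounds in DMSO with the PDE inhibitor […] (300 uM solution added) for 30 min at 37C; cAMP was read by HTRF.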
miR-21 reporter – qHTS Assay for Modulators of miRNAs and/orActivators of miR-21; HeLa miR-21 FLuc reporter, luciferase, 48 h; Potency, µM (doses to about 38.3 µM), for inactives: at the highest dose activity change, positive = activation, most hits filed as activators; 340,000 tested, under 10 active; AID 2288, 2010;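 also: % of control where 0% means no effect; miR-21 action dims this reporter so a rising signal means less miR-21 action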
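HeLa cells endogenously expressing miR-21, stably carrying CMV-driven firefly luciferase with a downstream miR-21 binding site, 2000 cells/well. Titrations up to approximately 40 uM, 48 hours; luciferase luminescence read.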
gsp antag – qHTS for Antagonists of gsp, the Etiologic Mutation Responsible for Fibrous Dysplasia/McCune-Albright Syndrome: qHTS; gsp-mutant cells, cAMP HTRF, 30 min; Potency, µM (doses to about 76.9 µM), without a hit: at the top dose activity change, negative = inhibition, usual class: inhibitors; actives 0.4% (n = 340,000); calls by dose curve; cell line not stated here;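 also: intracellular cAMP measured with PDE inhibitor Ro 20-1724 present during compound exposure; potency is read from the fitted curve at half-maximal effect; % is scaled to controls: 0 for no effect and ±100 for the full control effect; nearly all actives have a fitted effect of over 65% in size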
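Cells in G418 medium, seeded 16-24 h, 37C; buffer exchange to DPBS + 1 mM CaCl2, 0.5 mM MgCl2, 0.05% BSA; cpds in DMSO + […] (300 uM stock), 30 min 37C; HTRF cAMP detection.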
Luc counter – Counterscreen for Luciferase (Kinase-Glo TM) Inhibition. Kinase-Glo luciferase, ATP luminescence, 8 min. AID 1379, 2008. Luciferin 4-monooxygenase (Photuris pensylvanica), Q27757. Potency, µM (highest dose often 38.3 µM), without a hit: at the top dose activity change, negative = inhibition, hits mostly inhibitors. actives 0.28% (n = 200,000); also: potency is read from the fitted curve at half-maximal effect; % is scaled to controls: 0 for no effect and ±100 for the full control effect; nearly all actives have a fitted effect of over 60% in size
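Kinase-Glo luciferase light output from ATP and luciferin was measured with 10 uM ATP, within the enzyme's linear range. Buffer: 50 mM imidazole pH 7.2, 50 mM KCl, 7 mM MgCl2, 0.01% Tween 20, 0.05% BSA; luminescence read after 8 min at ambient temperature.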
RXFP1 ag – qHTS Assay for Agonists of the Relaxin Receptor RXFP1; AID 2676, 2010; Potency, µM (doses to about 57.5 µM), for inactives: at the highest dose activation, hits mostly activators; actives 0.3% (n = 370,000); HEK293T-RXFP1 cAMP TR-FRET, 30 min; response scale: percent of porcine relaxin response, buffer zero; also: potency is read from the fitted curve at half-maximal effect; % is scaled to controls: 0 for no effect and ±100 for the full control effect; nearly all actives have a fitted effect of over 60% in size
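HEK293 cells stably expressing RXFP1, treated 30 min at 37C with compounds plus PDE4 inhibitor Ro 20174; cAMP measured by HTRF TR-FRET. Normalized to buffer and 29 nM porcine relaxin; EC50 by Hill fit.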
* marks the source's active call; other numbers are inactive results; ? = inconclusive; nt = no result given; [ ] = dose if it differs, or a comment. Unless noted, calls follow the shape of the dose curve; as a rule, active = well fitted curve in the direction sought with a large enough effect; inconclusive = small, poorly fitted or top-dose-only effect, or another doubt; inactive = no such curve, though single readings can be large; an effect the other way counts as inactive or inconclusive.

SMILES | RXFP1 antag | gsp ag | miR-21 reporter | gsp antag | Luc counter | RXFP1 ag
O=C(Nc1ccccc1-c1nc2ccccc2s1)c1ccc(F)cc1 | -6 | nt | 0% | nt | nt | 18%
Cc1cccc(N=C2NC(=O)/C(=C/C=C/c3ccco3)S2)c1 | -73* | 2% | 0% | -1% | -1% | 0%
Cc1cc(NC(=O)CSc2ncnc3c2cnn3-c2cccc(Cl)c2)no1 | 6 | -10% | 3% | -11% | 0% | 6.3µM*
CC(=O)c1ccc(N2CCN(c3ccccc3O)CC2)c([N+](=O)[O-])c1 | -15 | 16%[15.4 µM] | 1% | 32µM* | nt | 2%
O=C1C(=O)N(C2CCN(S(=O)(=O)c3ccccc3)CC2)CCN1Cc1ccccc1 | -8 | nt | 4% | nt | nt | 1%
CN[C@]1(C)[C@H]2CC[C@@H](C2)C1(C)C | nt | nt | nt | nt | 0%[17.1 µM] | nt
COc1cc(C2c3c(-c4ccccc4O)n[nH]c3C(=O)N2CCO)ccc1OCC(C)C (stereo not drawn) | -32 | nt | 1% | nt | nt | -1%
O=C1CC(=Nc2ccccc2)NN1c1ccccc1 | -7 | -26% | 8% | 50µM* | 2% | 0%
O=C(COc1ccc2ccccc2c1)Nc1nccs1 | -10 | -6%[15.4 µM] | -12% | 2% | -19% | 0%
COc1cccc(NC(=O)CN(C)C(=O)c2cc(-c3ccccc3)nc3ccccc23)c1 | -34 | 4% | nt | ? | nt | 0%
COc1cccc(Nc2nc3ccccc3nc2NS(=O)(=O)c2cccs2)c1 | -2 | 13% | -2% | 14µM* | -1% | 5%
CCCCC[C@H](O)C=C[C@H]1[C@H](O)CC(=O)[C@H]1CC=CCCCC(=O)O | 3 | nt | nt | nt | nt | nt
O=C(Nc1ccc(Cc2ccncc2)cc1)c1ccc(S(=O)(=O)N2CCCC2)cc1 | -61* | 8% | 26% | 50µM* | -1% | 1%
Cc1cccc(C)c1NC(=O)CSc1nnc(-c2ccco2)c(-c2ccco2)n1 | -68* | 9%[15.4 µM] | 7% | -9% | -1% | 0%
Cc1ccccc1NC(=O)CSc1nnc(-c2ccco2)c(-c2ccco2)n1 | -30 | -2% | -4% | 3% | -16% | -3%

Assay outcomes (PubChem BioAssay)
